Results reported in article PMC5700166.
Substitutions are numbered along the chain they refer to.

Experiments:
Assay in all cases: protein-binding microarray (PBM); PBM: ~300 nM protein, 6 mM HEPES pH 7.8, 80 mM KCl, 0.5 mM EDTA, 0.5 mM EGTA, 6% glycerol, 35 ng/ul poly-dIdC, 1% milk, 1 h, room temperature; Ap Aiptasia and Nv Nematostella (sea anemones) / Co Capsaspora / Aq Amphimedon (sponge) / Dm Drosophila / Hu human; RHD is the Rel homology domain; high values mean tight binding
Conditions in all cases: dsDNA, one strand shown
GST-Ap-NF-kB RHD = target: T1, GST-Ap-NF-kB RHD (Exaiptasia pallida (Aiptasia), UniProt A0A913YAJ5 2-422)
T1 sequence: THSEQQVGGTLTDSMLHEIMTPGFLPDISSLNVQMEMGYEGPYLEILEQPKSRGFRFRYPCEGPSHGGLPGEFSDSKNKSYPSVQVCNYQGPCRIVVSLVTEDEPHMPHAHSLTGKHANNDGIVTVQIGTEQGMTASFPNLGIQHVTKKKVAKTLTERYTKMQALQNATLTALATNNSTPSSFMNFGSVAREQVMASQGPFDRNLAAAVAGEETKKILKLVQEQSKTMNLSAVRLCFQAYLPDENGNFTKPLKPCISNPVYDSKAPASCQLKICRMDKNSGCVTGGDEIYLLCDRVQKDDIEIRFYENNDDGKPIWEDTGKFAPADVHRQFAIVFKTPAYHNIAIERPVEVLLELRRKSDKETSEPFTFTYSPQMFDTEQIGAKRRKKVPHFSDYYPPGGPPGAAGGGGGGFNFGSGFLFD

[1] = target: T2, GST-Nv-NF-kB (Cys allele) (Nematostella vectensis, UniProt E5G601 2-411)
T2 sequence: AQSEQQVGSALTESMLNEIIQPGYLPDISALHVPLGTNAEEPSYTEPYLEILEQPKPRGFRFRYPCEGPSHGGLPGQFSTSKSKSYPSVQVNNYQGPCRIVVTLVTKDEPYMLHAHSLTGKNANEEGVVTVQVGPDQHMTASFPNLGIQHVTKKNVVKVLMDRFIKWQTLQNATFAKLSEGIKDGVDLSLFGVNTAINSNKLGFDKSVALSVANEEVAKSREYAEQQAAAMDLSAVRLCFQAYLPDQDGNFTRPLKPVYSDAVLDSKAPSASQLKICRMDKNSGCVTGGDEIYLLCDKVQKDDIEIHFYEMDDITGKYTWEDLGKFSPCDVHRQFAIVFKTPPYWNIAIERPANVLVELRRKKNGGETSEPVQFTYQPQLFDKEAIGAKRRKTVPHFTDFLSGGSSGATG

[2] = target: T3, GST-Nv-NF-kB (Ser allele) (Nematostella vectensis, UniProt A7UNT2 2-411)
T3 sequence: T2 sequence with Q21R, C66S, S207N, E215Q, V217A, E225K, A268E, D399E

GST-Co-NF-kB = target: T4, GST-Co-NF-kB (Capsaspora owczarzaki, UniProt F1ARL5 200-546)
T4 sequence: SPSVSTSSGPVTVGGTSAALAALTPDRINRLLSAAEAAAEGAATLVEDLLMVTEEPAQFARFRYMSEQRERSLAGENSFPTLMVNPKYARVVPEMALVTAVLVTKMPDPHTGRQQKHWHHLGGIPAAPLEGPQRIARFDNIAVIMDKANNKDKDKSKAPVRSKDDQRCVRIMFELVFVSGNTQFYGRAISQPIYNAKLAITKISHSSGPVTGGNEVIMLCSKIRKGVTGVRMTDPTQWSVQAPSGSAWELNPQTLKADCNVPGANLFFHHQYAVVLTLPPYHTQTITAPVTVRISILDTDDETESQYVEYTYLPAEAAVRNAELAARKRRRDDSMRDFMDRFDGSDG

GST-Dm-Relish = target: T5, GST-Dm-Relish (Drosophila melanogaster, UniProt Q94527 99-473)
T5 sequence: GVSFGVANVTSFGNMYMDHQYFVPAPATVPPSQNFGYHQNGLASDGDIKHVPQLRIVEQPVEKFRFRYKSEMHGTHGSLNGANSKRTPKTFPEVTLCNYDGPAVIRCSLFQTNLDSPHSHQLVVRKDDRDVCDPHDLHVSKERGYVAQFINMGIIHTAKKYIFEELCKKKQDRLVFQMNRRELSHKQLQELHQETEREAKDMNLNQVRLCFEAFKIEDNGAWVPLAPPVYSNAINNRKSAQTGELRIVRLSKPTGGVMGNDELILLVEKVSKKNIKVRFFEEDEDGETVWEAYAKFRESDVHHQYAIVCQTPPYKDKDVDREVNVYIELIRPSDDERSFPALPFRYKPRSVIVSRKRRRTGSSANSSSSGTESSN

GST-Aq-NF-kB = target: T6, GST-Aq-NF-kB (Amphimedon queenslandica, UniProt A9Y5G7 2-389)
T6 sequence: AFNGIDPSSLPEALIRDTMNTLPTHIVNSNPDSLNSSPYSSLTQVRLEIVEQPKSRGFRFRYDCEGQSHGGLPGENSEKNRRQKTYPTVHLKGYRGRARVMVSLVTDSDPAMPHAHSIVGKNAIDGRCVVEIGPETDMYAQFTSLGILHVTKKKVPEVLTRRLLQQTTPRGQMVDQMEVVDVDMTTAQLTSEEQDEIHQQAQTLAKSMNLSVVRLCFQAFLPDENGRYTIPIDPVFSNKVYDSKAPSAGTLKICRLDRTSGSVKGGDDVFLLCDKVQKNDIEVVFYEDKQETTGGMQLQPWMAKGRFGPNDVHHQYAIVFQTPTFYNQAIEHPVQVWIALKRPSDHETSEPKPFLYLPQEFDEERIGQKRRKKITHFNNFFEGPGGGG

GST-Hu-p50 = GST-Hu-p50 (Homo sapiens, UniProt P19838 7-356)
GST-Hu-p50, sequence (P19838 7-356): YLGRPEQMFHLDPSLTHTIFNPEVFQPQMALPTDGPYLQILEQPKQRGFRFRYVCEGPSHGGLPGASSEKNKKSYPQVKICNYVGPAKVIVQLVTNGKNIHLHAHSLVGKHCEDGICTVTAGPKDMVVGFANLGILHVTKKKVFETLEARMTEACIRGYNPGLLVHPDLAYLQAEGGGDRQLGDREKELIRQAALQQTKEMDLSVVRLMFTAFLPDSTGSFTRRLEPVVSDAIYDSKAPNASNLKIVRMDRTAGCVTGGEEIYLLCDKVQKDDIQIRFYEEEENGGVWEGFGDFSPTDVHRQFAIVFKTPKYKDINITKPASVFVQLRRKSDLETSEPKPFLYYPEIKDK

Sequence	binding signal (GST-Ap-NF-kB RHD)	binding signal [1]	binding signal [2]	binding signal (GST-Co-NF-kB)	binding signal (GST-Dm-Relish)	binding signal (GST-Aq-NF-kB)	binding signal (GST-Hu-p50)
CCGATTAACATCAGGGGGAGGTATGATGTTAATCGGGTCTTGATTCGCTTGACGCTGCTG	4.66 z-score	4.16 z-score	5.35 z-score	6.26 z-score	2.41 z-score	3.87 z-score	4.35 z-score
CCGATTAACATCAGGGGGATGCATGATGTTAATCGGGTCTTGATTCGCTTGACGCTGCTG	4.72 z-score	4.49 z-score	5.56 z-score	4.12 z-score	3.39 z-score	3.86 z-score	4.84 z-score
CCGATTAACATCAGGCGATCCCCTGATGTTAATCGGGTCTTGATTCGCTTGACGCTGCTG	5.05 z-score	4.17 z-score	5.07 z-score	1.58 z-score	6.53 z-score	5.06 z-score	3.98 z-score
CCGATTAACATCAGGAGTTCCCCTGATGTTAATCGGGTCTTGATTCGCTTGACGCTGCTG	8.41 z-score	9.9 z-score	7.6 z-score	5.41 z-score	9.69 z-score	9.11 z-score	6.51 z-score
CCGATTAACATCAGATTTTCCCATGATGTTAATCGGGTCTTGATTCGCTTGACGCTGCTG	3.85 z-score	5.14 z-score	6.26 z-score	5 z-score	1.26 z-score	4.25 z-score	3.82 z-score
CCGATTAACATCAAAAGAACCCCTGATGTTAATCGGGTCTTGATTCGCTTGACGCTGCTG	4.18 z-score	3.46 z-score	3.14 z-score	2.76 z-score	5.45 z-score	4.8 z-score	4.47 z-score
CCGATTAACATCAGCAATCCCCCTGATGTTAATCGGGTCTTGATTCGCTTGACGCTGCTG	7.85 z-score	6.26 z-score	6.95 z-score	4.31 z-score	5.79 z-score	5.16 z-score	6.73 z-score
CCGATTAACATCACAAGTTTCCCTGATGTTAATCGGGTCTTGATTCGCTTGACGCTGCTG	4.14 z-score	5.33 z-score	5.84 z-score	4.92 z-score	2.52 z-score	5.24 z-score	4.17 z-score
CCGATTAACATCAGATTTCCCCATGATGTTAATCGGGTCTTGATTCGCTTGACGCTGCTG	7.4 z-score	8.26 z-score	9.52 z-score	8.5 z-score	3.76 z-score	5.45 z-score	6.16 z-score
CCGATTAACATCAATAATTACCCTGATGTTAATCGGGTCTTGATTCGCTTGACGCTGCTG	2.91 z-score	4.26 z-score	4.81 z-score	3.12 z-score	3.09 z-score	3.72 z-score	3.55 z-score
CCGATTAACATCAAAATATTCCCTGATGTTAATCGGGTCTTGATTCGCTTGACGCTGCTG	6.25 z-score	7.36 z-score	7.68 z-score	4.81 z-score	4.34 z-score	6.27 z-score	4.33 z-score
CCGATTAACATCAAAAATCCCCTTGATGTTAATCGGGTCTTGATTCGCTTGACGCTGCTG	10.4 z-score	12.3 z-score	13.5 z-score	4.34 z-score	10.1 z-score	8.57 z-score	8.54 z-score
CCGATTAACATCAAAGAATTCCCTGATGTTAATCGGGTCTTGATTCGCTTGACGCTGCTG	5.56 z-score	7.26 z-score	7.47 z-score	4.52 z-score	5.42 z-score	6.11 z-score	5.05 z-score
CCGATTAACATCAGCATTCCCCCTGATGTTAATCGGGTCTTGATTCGCTTGACGCTGCTG	7.2 z-score	7.59 z-score	7.61 z-score	6.59 z-score	4.53 z-score	5.57 z-score	6.18 z-score
CCGATTAACATCAATATTTTCCCTGATGTTAATCGGGTCTTGATTCGCTTGACGCTGCTG	4.35 z-score	6.75 z-score	8.82 z-score	6.01 z-score	2.69 z-score	4.5 z-score	5.3 z-score
CCGATTAACATCAAAACTTTCCCTGATGTTAATCGGGTCTTGATTCGCTTGACGCTGCTG	4.81 z-score	8.68 z-score	8.65 z-score	6.16 z-score	4.08 z-score	7.54 z-score	5.54 z-score
CCGATTAACATCACAGTCCCCCCTGATGTTAATCGGGTCTTGATTCGCTTGACGCTGCTG	5.98 z-score	5.07 z-score	5.18 z-score	5.62 z-score	4.6 z-score	4.63 z-score	4.33 z-score
CCGATTAACATCAAAACTCCCCCTGATGTTAATCGGGTCTTGATTCGCTTGACGCTGCTG	9.31 z-score	8.47 z-score	9.96 z-score	9.22 z-score	8.02 z-score	7.6 z-score	8.06 z-score
CCGATTAACATCAGGGGGATACATGATGTTAATCGGGTCTTGATTCGCTTGACGCTGCTG	5.54 z-score	4.96 z-score	5.54 z-score	6.27 z-score	3.6 z-score	4.35 z-score	5.05 z-score
CCGATTAACATCAGGGGAGTACCTGATGTTAATCGGGTCTTGATTCGCTTGACGCTGCTG	7.52 z-score	5.33 z-score	6.46 z-score	3.7 z-score	7.86 z-score	7.18 z-score	4.93 z-score
CCGATTAACATCACGGGATCCCCTGATGTTAATCGGGTCTTGATTCGCTTGACGCTGCTG	7.35 z-score	4.81 z-score	6.31 z-score	3.23 z-score	9.23 z-score	5.41 z-score	4.53 z-score
CCGATTAACATCACCCACTCCCCTGATGTTAATCGGGTCTTGATTCGCTTGACGCTGCTG	4.11 z-score	2.69 z-score	3.92 z-score	2.82 z-score	1.47 z-score	3.04 z-score	3.03 z-score
CCGATTAACATCACCCTTCCCCCTGATGTTAATCGGGTCTTGATTCGCTTGACGCTGCTG	4.54 z-score	4.49 z-score	5.26 z-score	5.61 z-score	2.99 z-score	4.32 z-score	4.43 z-score
CCGATTAACATCAGGGGAAAACATGATGTTAATCGGGTCTTGATTCGCTTGACGCTGCTG	6.62 z-score	7.81 z-score	9.93 z-score	8.6 z-score	5.04 z-score	6.17 z-score	6.18 z-score
